A selection: hits, their analogues and other compounds. The true share with any hit is near 5.2%.
Tau ThT inhib = tau fibrillization inhibition (ThT binding) | recombinant tau K18 P301L, heparin-induced fibrillization, ThT fluorescence | Potency, µM (top dose mostly 57.4 µM), inactives show top-dose activity, negative = inhibition, usual class: inhibitors | actives 2.1% (n = 270,000) | AID 1460; also: potency is read from the fitted curve at half-maximal effect; nearly all actives have a fitted effect of over 55% in size
Target sequence (P10636 561-689 P618L limits assumed): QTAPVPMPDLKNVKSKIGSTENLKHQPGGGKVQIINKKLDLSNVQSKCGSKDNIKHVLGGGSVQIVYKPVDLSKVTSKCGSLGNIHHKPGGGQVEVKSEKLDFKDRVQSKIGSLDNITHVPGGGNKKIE
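ThT emission at 510 nm, taken 1 hr after adding 30 uM dye, quantifies aggregates formed when 20 uM heparin acts on human tau K18 P301L for 6 hr at 37 C.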
Sfp PPTase inh = blocks B. subtilis Sfp PPTase activity | Q9F4F7 | Biochemical Sfp PPTase activity, qHTS | Potency, µM, for inactives: largest response in the series, negative = inhibition, usual class: inhibitors | actives 3.5% (n = 310,000) | AID 1490;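 also: the enzyme is Sfp with the accession as filed and its product quenches rhodamine fluorescence; potency is read from the fitted curve at half-maximal effect; 0% = enzyme reaction without inhibitor and -100% = no enzyme wells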
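Fluorescence-quenching assay with 15 nM Sfp, 5 uM rhodamine-CoA and 12.5 uM BHQ-2-labelled ybbR peptide in pH 7.6 Hepes/MgCl2 buffer. Enzyme was pre-incubated with compound for 15 min at room temperature. Rate was taken from the 30-min fluorescence change (525/598 nm).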
Tau fluor cs = counter-screen for tau fibril formation inhibitors; tau K18 P301L Alexa594 fluorescence, heparin fibrillization; Potency, µM (titrated, usually from 57.7 µM), for the others: at the highest dose activity change, negative = decrease; actives 0.93% (n = 280,000); also: potency is read from the fitted curve at half-maximal effect; nearly all actives have a fitted effect of over 55% in size
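Human tau K18 P301L (15 uM unlabeled, 0.24 uM Alexa 594-labeled) in 100 mM sodium acetate pH 7 with 20 uM heparin, 6 hr at 37 C. ThT 30 uM added, 1 hr ambient; Alexa 594 FP and total fluorescence read at 555/632 nm.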
Tau FP inhib = inhibitors of human tau fibril formation | Potency, µM (series often up to 57.7 µM), for the others: at the highest dose activity, negative = inhibition, actives largely listed as inhibitors | P10636 | K18 P301L tau heparin fibrillization, Alexa594 FP, 6 h | actives 0.39% (n = 280,000); also: potency is read from the fitted curve at half-maximal effect; nearly all actives have a fitted effect of over 55% in size
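Heparin (20 uM) drove fibril formation of recombinant tau K18 P301L, 15 uM unlabeled with 0.24 uM Alexa 594 label, for 6 hr at 37 C in 100 mM sodium acetate pH 7. Fluorescence polarization (555/632 nm) read 1 hr after 30 uM ThT.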
Coupling enz = coupling enzyme interference in Giardia aldolase counter-screen. actives 0.67% (n = 290,000). activity change, negative = inhibition, % at 58.2 µM, hits read low. AID 2472. coupling enzyme system counterscreen, AmpLite Red fluorescence; in the data active = activity change below about -30%
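Counterscreen of the coupled detection system alone, without aldolase: glyceraldehyde-3-phosphate coupling enzymes plus AmpLite Red readout. Compounds at 57.5 uM final, 10 min RT preincubation, 20 min RT reaction, fluorescence 525/598 nm.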
Numbers without * were called inactive; u = inconclusive; x = no result given; [ ] = another dose, or the depositor's remark. Unless noted, calls follow the shape of the dose curve; as a rule, active = well fitted curve in the direction sought with a large enough effect; inconclusive = small, poorly fitted or top-dose-only effect, or another doubt; inactive = no such curve, though single readings can be large; an effect the other way counts as inactive or inconclusive. Unless noted, % is scaled to controls: 0 for no effect and ±100 for the full control effect.

SMILES	Tau ThT inhib	Sfp PPTase inh	Tau fluor cs	Tau FP inhib	Coupling enz
COc1cccc(C(=O)Nc2cccc(C(=O)OCc3cc(=O)n4nc(C5CC5)sc4n3)c2)c1	u	x	-18%	-1%	x
CCc1ccc(C2C(C#N)=C(N)SC(N)=C2C#N)s1	14µM*	-10%	u	u	-1
CC(C)c1ccc(NC(=O)CCNS(=O)(=O)c2ccc3c(c2)oc(=O)n3C)cc1	7%	x	-11%	-6%	x
Cc1ccc(-c2cc(-c3ccccc3Cl)c(C#N)c(N)n2)o1	32µM*	11µM*	-28%	-9%	-2
NC(=O)SCC(=O)Nc1ccccc1C(=O)O	22µM*	18µM*	-17%	u	2
CCOc1ccc(C(=O)c2cn(CC(=O)Nc3ccc(Cl)cc3)c3cc4c(cc3c2=O)OCCO4)cc1	12%	x	-22%	u	x
O=C(Nc1nc(-c2ccc(Cl)s2)cs1)c1cccs1	u	u	28µM*[quencher]	u	-1
COc1ccc(C(=O)/C=C/Nc2ccc([N+](=O)[O-])cc2C)cc1OC	1.6µM*	-29%	u	u	1
CCOC(=O)CCc1c(C)nc(SCC(=O)O)c(C#N)c1C	-3%	79µM*	-3%	1%	9
COc1ccc(/C(C)=N/Nc2nncc3ccccc23)cc1	x	-1%	x	x	-2
CC1=CN2C(=N)/C(=C/c3ccc(C)o3)C(=O)N=C2S1	u	-2%	-11%	2%	0
Cc1cc(C)cc(NC(=O)Cn2c3ncccc3c(=O)n2-c2ccc(C)c(C)c2)c1	-1%	x	-26%	u	x
O=C(NCc1ccc(Cl)cc1)c1ccc(CNS(=O)(=O)c2ccc(F)cc2)cc1	-3%	x	-3%	-7%	x
CCn1c(SCc2nc(-c3ccccc3)no2)nnc1-c1ccco1	-11%	79µM*	-8%	-5%	2
CC(N)(Cc1ccc(O)c(O)c1)C(=O)O (stereo not drawn)	4µM*	x	u	u	x
Cc1ccc(C2=CC(c3ccccc3F)n3c(nc4ccccc43)N2)cc1C (stereo not drawn)	u	x	-13%	2%	x
CCCC[C@@H]1CCCO[C@@](C(=O)NCC2CC2)(C(F)(F)F)C1	x	9%	x	x	4
COc1ccc(NC(=O)CSc2nnc(NC(=O)C3CCC3)s2)cc1	x	-8%	x	x	-3
Cc1ccc(S(=O)(=O)Oc2cccc(/C=N/n3cnnc3)c2)cc1	0%	-6%	-6%	-9%	-21
Brc1ccc(-c2nn3c(-c4ccco4)nnc3s2)o1	u	20µM*	-4%	0%	4
CSc1nc2c(c(=O)[nH]1)C(c1ccccc1)C1=C(CC(C)(C)CC1=O)N2 (stereo not drawn)	6%	19%	5%	-2%	2
CN(C)c1ccc(CNC(=O)c2cnc3sc(N4CCOCC4)nn3c2=O)cc1	2%	x	2%	14%	x
Cc1ccc(C(=O)NNc2c3ccccc3nc3ccccc23)cc1	3.2µM*	25µM*	11µM*[quencher]	u	-8
Cc1ccc2oc(-c3ccc(Cl)c(NC(=O)c4cc5ccccc5o4)c3)nc2c1	-3%	x	3%	2%	x
O=C(O)CCc1ccc(-c2ccc(Cl)cc2)o1	u	20µM*	-1%	4%	11
SMILES	Tau ThT inhib	Sfp PPTase inh	Tau fluor cs	Tau FP inhib	Coupling enz
NC(=S)N/N=C/c1coc2cc(Br)ccc2c1=O	16µM*	0%	u	-12%	0
Cc1nc2ccccn2c1-c1ccnc(=S)[nH]1	u	10µM*	-14%	u	-3
Cc1ccc2c(=O)cc(C(=O)Nc3sc4c(c3C(=O)NCC3CCCO3)CCC4)oc2c1 (stereo not drawn)	-8%	x	0%	7%	x
CCCC(C)NC(=O)c1cc(C(=O)OC)cc([N+](=O)[O-])c1 (stereo not drawn)	11%	-2%	7%	-3%	0
CCOC(=O)SC1=N/C(=C\c2ccc(N(C)C)cc2)C(=O)S1	4.5µM*	-4%	-21%	1%	1
CCCCCc1cc(=O)oc2c(C(CCN3CCCC(C)C3)c3cc(OC)c(OC)c(OC)c3)c(OC)cc(OC)c12 (stereo not drawn)	u	0%	-14%	-7%	3
CN1/C(=C\C=Nc2ccc3ccccc3c2)C(C)(C)c2ccccc21	u	-12%	-24%	-1%	-7
COc1ccccc1N1CCN(c2nc(C)nc3c2oc2ccccc23)CC1	u	25µM*	-26%	-15%	-2
CCC/C=C(\CCC)C(NP(=O)(c1ccccc1)c1ccccc1)c1ccc(C(F)(F)F)cc1 (stereo not drawn)	-7%	18%	-4%	9%	-8
CC(=O)Nc1ccc(N=NN2CCOCC2)cc1	10µM*	6%	-27%	-11%	-2
C=C(C)COc1ccc(-c2[nH]ncc2Oc2cccc(OC)c2)c(O)c1	-15%	9%	8.9µM*[quencher]	u	-10
Cc1ccccc1NC(=O)CSC(N)=O	25µM*	14µM*	-17%	u	3
CCOc1ccc(N2C(=O)CN(O)C=C3N=c4ccccc4=C32)cc1	-10%	4.5µM*	-8%	-8%	-19
Cc1ccc(OCC(=O)Nc2ccc(N3CCCC3)cc2)cc1C	u	32µM*	-26%	9%	-1
Cc1ccc(O)c(NC(=O)c2noc3c2CCCCC3)c1	-11%	15%	25µM*[quencher]	u	-2
Cc1ccc(CNC(=O)C2CCN(S(=O)(=O)c3ccc(F)cc3)CC2)cc1	-10%	x	-20%	-5%	x
O=C(CSc1nnc(CNC(=O)c2ccco2)o1)Nc1ccccc1F	x	40µM*	x	x	x
Cc1ccc(-n2cc3c(c2-c2ccccc2Br)c(=O)n(C)c(=O)n3C)cc1N	u	x	-21%	3%	x
COC1[C@@H](OC)C[C@H](C)[C@@H](OC)C2=CC(=O)C=C(NC(=O)/C(C)=C/C=C\[C@H](OC)[C@@H](OC(N)=O)/C(C)=C/[C@@H]1C)C2=O (stereo partly drawn)	x	-27%	x	x	-22
CCOc1cc(CNc2ccc(O)cc2)ccc1OCc1ccc(Cl)cc1	16µM*	x	14µM*[quencher]	-8%	x
Cc1ccc(N2C(=O)C(Cl)=C(Nc3c(C)n(C)n(-c4ccccc4)c3=O)C2=O)cc1	28µM*	u	-27%	u	4
CCc1ccc(Nc2n[n+](-c3ccccc3)c(-c3c(Cl)cccc3Cl)s2)cc1	x	71µM*	x	x	-8
CN(C)C(=O)c1ccc(-c2nc(Nc3ccccc3)c3ccccc3n2)cc1	x	-7%	x	x	-5
Cc1cc(C)nc(SCC(=O)c2ccc(O)cc2O)n1	-8%	45µM*	-20%	u	12
